This is an account of results in PubChem BioAssay (EPA / NIEHS).

Each structure is given as a SMILES string. “And” between values parts separate entries of the source, which are not always exact repeats. Identical values can stand only once. The source made the active and inactive calls. How the source made its calls: active means hit-call score of the fitted dose curve at least 0.9, where 1 is the maximum; inactive means score below 0.9.

The test can be described thus: CCTE_Shafer_MEA_acute_spike_number: CCTE's Neural Acute Assay for Total Number of Spikes, Shafer Lab (AID 2284008).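 On AC50: curve fitted for decrease in spike count so AC50 reflects inhibitors.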 How it is done: CCTE_Shafer_MEA_acute assay is conducted using Axion Biosystems 48 well microelectrode array (MEA) plates and Maestro recording system. Each well of the MEA plate contains a grid of 16 microelectrodes embedded in the culture surface. Electrically active cells, such as neurons, can be cultured over the electrodes, and electrical activity in these cells can be recorded extracellularly. The spontaneous firing of neurons is captured from each electrode on a microsecond timescale providing both temporally and spatially precise data. […] The CCTE_Shafer_MEA_acute assay uses primary cultures of rat cortical neurons. As these cultures mature over time, neural networks develop functional activity and form cohesive networks in which electrical activity can be highly coordinated. Baseline 40-minute recordings are made on days post-plating 13 or 15, followed by a secondary 40-minute recording after chemical exposure.CCTE_Shafer_MEA_acute_spike_number is a component of the CCTE_Shafer_MEA_acute assay. It measures the total number of spikes (action potential firings) in a 40-minute recording in a microelectrode array (MEA) using Axion Biosystems Maestro 768 channel amplifier with the AxIS adaptive spike detector. The recordings before and after chemical treatment are used to calculate a percent change in the spike number in each well. Data from the assay component CCTE_Shafer_MEA_acute_spike_number was analyzed into 1 assay endpoint. This assay endpoint, CCTE_Shafer_MEA_acute_spike_number, was analyzed in the negative analysis fitting direction relative to DMSO as the negative control and baseline of activity. Using a type of functional reporter, gain or loss-of-signal activity can be used to understand electrical activity.
Spontaneous activity in the cortical cultures was recorded using an Axion Biosystems Maestro 768 channel amplifier and Axion Integrated Studios (AxIS) v1.8 (or later) software. The amplifier recorded from all channels simultaneously (gain = 1200 x; sampling rate = 12.5 kHz/channel): raw signals were filtered with a Butterworth band-pass filter (300-5000 Hz), which filters out slower local field potentials leaving only fast potentials, i.e., "spikes", arising from extracellular currents associated with action potentials (Pine 2006; Wheeler and Nam 2011). On-line spike detection of filtered signals was conducted with the AxIS adaptive spike detector, using a threshold of 8x the root mean squared (rms) noise on each channel. Any electrodes with rms noise levels greater than 5 uV were grounded (e.g., no data were recorded). Once grounded, an electrode was grounded for the duration of the experiment. All recordings were conducted at 37 C. Wells were deemed usable if on the day of the exposure >/= 10 electrodes were active (defined as >/= 5 spikes/min). On DIV 13 or 15, a minimum of three wells from one cortical culture preparation were treated with each compound (0.03-40 uM). Prior to recording baseline activity, each mwMEA plate was placed in the Maestro at 37 C and allowed to sit for 20 min while firing rates stabilized. Baseline activity (40 min) was recorded before the addition of each compound. An additional 40 min of spontaneous activity was recorded in the presence of each compound. Changes in network parameters relative to baseline were assessed following compound treatment.
The term AC50 denotes the concentration at which the activity in the assay is half-maximal. Consider `C#CCOS(=O)OC1CCCCC1Oc1ccc(C(C)(C)C)cc1` (stereo not drawn), for which the AC50 was 9.46 µM (active).

Turning to `N#Cc1nn(-c2c(Cl)cc(C(F)(F)F)cc2Cl)c(N)c1S(=O)C(F)(F)F` (stereo not drawn), the half-maximal activity concentration (AC50) was 10.3 µM (active) and 9.11 µM (active).

For `CCCC1COC(Cn2cncn2)(c2ccc(Cl)cc2Cl)O1` (stereo not drawn), the compound was called inactive.

`CS/C(C)=N/OC(=O)N(C)SN(C)C(=O)O/N=C(\C)SC`: the outcome was inactive.

With `N#CC(CCc1ccc(Cl)cc1)(Cn1cncn1)c1ccccc1` (stereo not drawn), the compound was called inactive.

Regarding `COC(=O)C(C)Oc1ccc(Oc2ccc(Cl)cc2Cl)cc1` (stereo not drawn), the result was inactive.

`CCCCNC(=O)OCC#CI`: the AC50 was 10.2 µM (active).

For `COc1ccc(C(c2ccc(OC)cc2)C(Cl)(Cl)Cl)cc1`, the call was inactive.

`CC1COC(Cn2cncn2)(c2ccc(Oc3ccc(Cl)cc3)cc2Cl)O1` (stereo not drawn): the AC50 was 3.53 µM (active).

For `CCNc1nc(Cl)nc(NC(C)C)n1`, the call was inactive.

In the case of `COC(=O)N(OC)c1ccccc1COc1ccn(-c2ccc(Cl)cc2)n1`, the concentration at half-maximal activity (AC50) was 0.0781 µM (active).

As for `COP(N)(=O)SC` (stereo not drawn), the compound was classed as inactive.

Consider `CO/C=C(/C(=O)OC)c1ccccc1Oc1cc(Oc2ccccc2C#N)ncn1`, for which the compound was classed as inactive.

In the case of `CON(C)C(=O)Nc1ccc(Cl)c(Cl)c1`, the compound was classed as inactive.

With `Cc1ccc(-c2c(Cl)nc(C#N)n2S(=O)(=O)N(C)C)cc1`, the compound was classed as inactive.

Regarding `CC(C)(C)c1ccc(CSc2cnn(C(C)(C)C)c(=O)c2Cl)cc1`, the AC50 was 0.0249 µM (active).

For the compound `Fc1ccc(Oc2ccnc3cc(Cl)cc(Cl)c23)cc1`, the call was inactive.

For `CNC(=O)ON=CC(C)(C)SC`, the result was inactive.

With `O=C(O)c1nc(Cl)ccc1Cl`, the compound was classed as inactive.

Take `CCCN(CCC)c1c([N+](=O)[O-])cc(S(N)(=O)=O)cc1[N+](=O)[O-]`: the AC50 is 4.91 µM (active).

For the compound `CC(Oc1ccc(Cl)cc1Cl)C(=O)O` (stereo not drawn), the result was inactive.

For `OC(c1ccc(Cl)cc1)(c1cncnc1)c1ccccc1Cl` (stereo not drawn), the AC50 was 0.792 µM (active).

As to `COP(=S)(OC)Oc1nc(Cl)c(Cl)cc1Cl`, the compound was classed as inactive.

As to `C=CCC1=C(C)[C@@H](OC(=O)[C@@H]2[C@@H](C=C(C)C)C2(C)C)CC1=O`, the AC50 was 4.06 µM (active).

On to `C=CCC1=C(C)C(OC(=O)C2C(C=C(C)C)C2(C)C)CC1=O` (stereo not drawn), for which the compound was classed as inactive.

Consider `Cc1c(F)c(F)c(COC(=O)C2C(/C=C(\Cl)C(F)(F)F)C2(C)C)c(F)c1F` (stereo not drawn), for which the AC50 was 0.567 µM (active).

Regarding `CCOP(=S)(OCC)SCn1c(=O)oc2cc(Cl)ccc21`, the outcome was inactive.

As for `CC(C)Oc1cc(-n2nc(C(C)(C)C)oc2=O)c(Cl)cc1Cl`, the outcome was inactive.
